Results: PubChem BioAssay (EPA / NIEHS)
Calls of active or inactive are those of the source. The calls were made as follows: active = hit-call score of the fitted dose curve at least 0.9, where 1 is the maximum; inactive = score below 0.9.

Key:
[1] = molecular target: Transcription factor E2F1 (Homo sapiens) (UniProt Q01094); assay: ATG_E2F_CIS: Attagene CIS-FACTORIAL HepG2 Assay for human E2F Transcription Factor 1 (AID 2282935); conditions: HepG2 Attagene cis-reporter, E2F reporter RNA transcripts; actives raise or lower the signal
Chain of Transcription factor E2F1 (Homo sapiens) (Q01094 whole entry, looked up): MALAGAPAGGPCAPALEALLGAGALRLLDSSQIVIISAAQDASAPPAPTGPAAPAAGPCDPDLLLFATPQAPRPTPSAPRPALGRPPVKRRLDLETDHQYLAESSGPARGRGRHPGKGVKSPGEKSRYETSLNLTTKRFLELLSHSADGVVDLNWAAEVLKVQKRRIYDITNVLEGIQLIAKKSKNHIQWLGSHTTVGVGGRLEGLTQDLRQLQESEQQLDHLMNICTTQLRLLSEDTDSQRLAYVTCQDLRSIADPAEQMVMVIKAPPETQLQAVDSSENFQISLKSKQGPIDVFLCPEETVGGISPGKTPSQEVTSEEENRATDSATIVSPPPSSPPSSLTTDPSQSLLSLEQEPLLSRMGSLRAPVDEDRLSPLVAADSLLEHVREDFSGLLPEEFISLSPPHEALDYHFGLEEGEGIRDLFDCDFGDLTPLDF
Summary of the method: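 Endogenous E2F1 activity read through cis-promoter reporter units transfected into HepG2. After 24 h compound treatment, reporter mRNA measured by RT-PCR, HpaI digestion and capillary electrophoresis. Bidirectional fit versus DMSO.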

[2] = ATG_E_Box_CIS: Attagene CIS-FACTORIAL HepG2 Assay for human Enhancer Box (E-box) (AID 2282936); conditions: HepG2 E-box cis-reporter transcription, actives raise or lower the signal
Summary of the method: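 HepG2 cells transiently transfected with multiplexed cis-element reporter units, dosed 24 h; reporter mRNA quantified by RT-PCR, 6-FAM labelling, HpaI digestion and capillary electrophoresis. E-box (USF1) signal fitted bidirectionally vs DMSO.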

[3] = ATG_M_61_CIS: Attagene CIS-FACTORIAL HepG2 Assay for M61 Transcription Factor (Internal Marker) (AID 2282937); conditions: HepG2 Attagene CIS-FACTORIAL M61 internal marker reporter; actives raise or lower the signal
Summary of the method: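 HepG2 cells transiently transfected with cis-element-driven multiple reporter transcription units, dosed for 24 h. Reporter mRNA measured by RT-PCR, 6-FAM primer-extension labelling, HpaI digestion and capillary electrophoresis; bidirectional fit versus DMSO baseline.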

[4] = ATG_EGR_CIS: Attagene CIS-FACTORIAL HepG2 Assay for human Early Growth Response 1 (EGR1) (AID 2282938); conditions: HepG2 Attagene CIS-FACTORIAL EGR reporter mRNA; actives raise or lower the signal
Summary of the method: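 HepG2 cells transiently transfected with cis-promoter-driven multiplexed reporter transcription units; reporter mRNA measured 24 h after compound dosing by RT-PCR, 6-FAM primer extension, HpaI digestion and capillary electrophoresis. Bidirectional fit versus DMSO baseline.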

[5] = ATG_M_19_CIS: Attagene CIS-FACTORIAL HepG2 Assay for M19 Transcription Factor (Internal Marker) (AID 2282939); conditions: HepG2 Attagene CIS-FACTORIAL M19 internal marker reporter; actives raise or lower the signal
Summary of the method: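 In this multiplexed cell assay, transiently transfected HepG2 reporter units report endogenous transcription-factor activity; after 24 hours of treatment, labelled reporter cDNA fragments are quantified by capillary electrophoresis and fitted bidirectionally against DMSO.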

[6] = ATG_ERE_CIS: Attagene CIS-FACTORIAL HepG2 Assay for Estrogen Response Element (ERE) (AID 2282940); conditions: HepG2 ERE cis-reporter, Attagene RNA transcript; actives raise or lower the signal
Summary of the method: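 Measuring endogenous transcription factor output, the assay doses transfected HepG2 cells for 24 hours and quantifies reporter transcripts by fluorescent RT-PCR and capillary electrophoresis, with DMSO as baseline.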

[7] = ATG_Ets_CIS: Attagene CIS-FACTORIAL HepG2 Assay for human Erythroblast Transformation Specific (ETS) (AID 2282941); conditions: HepG2 ETS cis-reporter transcription, actives raise or lower the signal
Summary of the method: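 HepG2 cells transfected with multiple cis-regulated reporter units measuring endogenous ETS-driven transcription, 24 h after dosing. Reporter mRNA quantified by RT-PCR with capillary electrophoresis; bidirectional fit relative to DMSO.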

[8] = molecular target: Hepatocyte nuclear factor 3-beta (Homo sapiens) (UniProt Q9Y261); assay: ATG_FoxA2_CIS: Attagene CIS-FACTORIAL HepG2 Assay for human Forkhead box A2 (FOXA2) (AID 2282942); conditions: HepG2 cis-reporter transcription factor activity, 24 h; actives raise or lower the signal
Chain of Hepatocyte nuclear factor 3-beta (Homo sapiens) (Q9Y261 whole entry, looked up): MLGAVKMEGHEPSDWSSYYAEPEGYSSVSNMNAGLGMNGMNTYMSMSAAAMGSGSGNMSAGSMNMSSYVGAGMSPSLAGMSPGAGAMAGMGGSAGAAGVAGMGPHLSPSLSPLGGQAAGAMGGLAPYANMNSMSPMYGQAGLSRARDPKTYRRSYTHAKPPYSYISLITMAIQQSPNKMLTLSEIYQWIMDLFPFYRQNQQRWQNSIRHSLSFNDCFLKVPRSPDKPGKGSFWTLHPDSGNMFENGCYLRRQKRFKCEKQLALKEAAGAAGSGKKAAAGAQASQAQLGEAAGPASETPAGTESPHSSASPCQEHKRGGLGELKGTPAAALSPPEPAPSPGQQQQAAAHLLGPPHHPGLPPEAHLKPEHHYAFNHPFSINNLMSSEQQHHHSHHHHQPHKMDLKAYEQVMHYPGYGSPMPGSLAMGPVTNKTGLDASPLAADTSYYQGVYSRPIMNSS
Summary of the method: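 HepG2 cells transiently transfected with multiple cis-regulated reporter transcription units, dosed for 24 h. Reporter mRNA measured by RT-PCR, 6-FAM labelling, HpaI digestion and capillary electrophoresis; bidirectional fitting against DMSO baseline.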

[9] = ATG_FoxO_CIS: Attagene CIS-FACTORIAL HepG2 Assay for human Forkhead box O (FoxO) (AID 2282943); conditions: HepG2 Attagene cis-reporter, FoxO element, mRNA; actives raise or lower the signal
Summary of the method: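 HepG2 cells transiently transfected with cis-element-driven reporter units report endogenous FoxO activity. After 24 h chemical exposure, reporter mRNA quantified by RT-PCR, fluorescent labeling, HpaI digestion and capillary electrophoresis; bidirectional fit versus DMSO.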

[10] = ATG_GATA_CIS: Attagene CIS-FACTORIAL HepG2 Assay for human GATA Binding Protein (AID 2282944); conditions: HepG2 GATA cis-element reporter, Attagene multiplex mRNA; actives raise or lower the signal
Summary of the method: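 Measures endogenous transcription factor-driven reporter mRNA in HepG2 cells transiently carrying cis-regulated constructs. 24 h dosing; RNA via oligo(dT) reverse transcription, PCR, HpaI digestion, capillary electrophoresis; fitted relative to DMSO.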

[11] = ATG_GLI_CIS: Attagene CIS-FACTORIAL HepG2 Assay for human Zinc Finger Protein GLI1 (AID 2282945); conditions: HepG2, Attagene cis-factorial reporter mRNA, GLI element; actives raise or lower the signal
Summary of the method: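 Transiently transfected HepG2 cells report endogenous transcription factor activity via cis-element-driven reporter units. After 24 h compound exposure, reporter mRNA was measured by RT-PCR with capillary electrophoresis; bidirectional fitting against DMSO baseline.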

[12] = molecular target: Bile acid receptor (Homo sapiens) (UniProt Q96RI1); assay: ATG_IR1_CIS: Attagene CIS-FACTORIAL HepG2 Assay for human Nuclear Receptor Subfamily 1 Group H Member 4 (NR1H4), IR1 submotif (AID 2282946); conditions: IR1 reporter transcription, actives raise or lower the signal
Chain of Bile acid receptor (Homo sapiens) (Q96RI1 whole entry, looked up): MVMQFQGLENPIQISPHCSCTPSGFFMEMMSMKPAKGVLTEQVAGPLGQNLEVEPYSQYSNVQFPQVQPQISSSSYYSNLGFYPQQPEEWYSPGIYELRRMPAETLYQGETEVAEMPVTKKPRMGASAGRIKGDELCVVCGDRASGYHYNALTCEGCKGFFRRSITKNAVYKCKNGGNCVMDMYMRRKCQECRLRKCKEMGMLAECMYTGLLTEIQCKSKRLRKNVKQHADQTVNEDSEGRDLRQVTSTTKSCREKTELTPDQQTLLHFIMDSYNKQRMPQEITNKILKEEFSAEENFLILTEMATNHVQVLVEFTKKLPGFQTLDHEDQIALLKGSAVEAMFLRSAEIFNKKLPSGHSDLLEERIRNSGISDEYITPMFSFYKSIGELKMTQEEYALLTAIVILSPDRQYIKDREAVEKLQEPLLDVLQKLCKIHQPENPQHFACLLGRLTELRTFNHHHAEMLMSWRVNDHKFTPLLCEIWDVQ
Summary of the method: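 HepG2 cells transiently transfected with multiple cis-promoter-driven reporter units to measure endogenous transcription factor activity; 24 h exposure. Reporter mRNA read by RT-PCR, FAM labelling, HpaI digestion and capillary electrophoresis. Bidirectional fit versus DMSO.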

[13] = ATG_GRE_CIS: Attagene CIS-FACTORIAL HepG2 Assay for human Glucocorticoid Response Elements (GRE) (AID 2282947); conditions: HepG2 GRE cis-reporter, Attagene multiplex mRNA; actives raise or lower the signal
Summary of the method: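 Transiently transfected HepG2 cells carrying GRE cis-reporter units (endogenous TF activity) dosed 24 h; reporter mRNA quantified by RT-PCR, 6-FAM labelling, HpaI digestion and capillary electrophoresis. Bidirectional fit versus DMSO baseline.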

[14] = ATG_ISRE_CIS: Attagene CIS-FACTORIAL HepG2 Assay for human Interferon Regulatory Factor 1 (IRF1) binding to an Interferon-Stimulated Response Element (ISRE) (AID 2282948); conditions: HepG2 ISRE cis-reporter (Attagene), mRNA transcription readout; actives raise or lower the signal
Summary of the method: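 Transiently transfected HepG2 cells carrying cis-element reporter units, dosed 24 hours. Reporter mRNA quantified by RT-PCR, fluorescent primer extension, HpaI digestion and capillary electrophoresis. Bidirectional fitting relative to DMSO.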

[15] = ATG_M_32_CIS: Attagene CIS-FACTORIAL HepG2 Assay for M32 Transcription Factor (Internal Marker) (AID 2282949); conditions: HepG2 Attagene cis-factorial M32 reporter, mRNA; actives raise or lower the signal;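 also: background control marker of the multiplexed CIS panel rather than a real target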
Summary of the method: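 HepG2 cells transiently transfected with multiplexed cis-regulated reporter units, dosed 24 h. Reporter mRNA quantified by RT-PCR, 6-FAM labelling, HpaI digestion and capillary electrophoresis; bidirectional fit vs DMSO.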

[16] = ATG_M_06_CIS: Attagene CIS-FACTORIAL HepG2 Assay for M06 Transcription Factor (Internal Marker) (AID 2282950); conditions: HepG2 Attagene CIS-FACTORIAL M06 internal marker reporter; actives raise or lower the signal
Summary of the method: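 One of many multiplexed endpoints: HepG2 reporter mRNA after 24 h dosing, detected by RT-PCR and capillary electrophoresis fluorescence; gain or loss of signal analysed against DMSO.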

[17] = molecular target: Hepatocyte nuclear factor 6 (Homo sapiens) (UniProt Q9UBC0); assay: ATG_HNF6_CIS: Attagene CIS-FACTORIAL HepG2 Assay for human Hepatocyte Nuclear Factor 6 (HNF6) (AID 2282952); conditions: HepG2 Attagene cis-factorial HNF6 reporter transcription; actives raise or lower the signal
Chain of Hepatocyte nuclear factor 6 (Homo sapiens) (Q9UBC0 whole entry, looked up): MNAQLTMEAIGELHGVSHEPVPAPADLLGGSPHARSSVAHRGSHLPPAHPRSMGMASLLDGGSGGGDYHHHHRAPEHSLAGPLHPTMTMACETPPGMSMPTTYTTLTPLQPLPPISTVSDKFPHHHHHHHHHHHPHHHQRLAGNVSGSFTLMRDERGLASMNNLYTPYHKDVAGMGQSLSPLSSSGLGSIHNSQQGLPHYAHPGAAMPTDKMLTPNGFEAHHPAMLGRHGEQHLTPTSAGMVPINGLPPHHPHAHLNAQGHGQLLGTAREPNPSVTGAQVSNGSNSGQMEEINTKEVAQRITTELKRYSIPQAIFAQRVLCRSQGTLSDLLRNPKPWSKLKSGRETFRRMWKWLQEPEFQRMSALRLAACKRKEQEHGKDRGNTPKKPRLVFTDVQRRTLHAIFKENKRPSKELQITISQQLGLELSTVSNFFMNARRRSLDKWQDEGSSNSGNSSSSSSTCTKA
Summary of the method: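 HepG2, transient MRTU transfection (cis promoters); 24 h chemical exposure; total RNA → oligo(dT) RT → PCR → 6-FAM labelling → HpaI cut → CE; bidirectional fit vs DMSO.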

[18] = molecular target: Heat shock factor protein 1 (Homo sapiens) (UniProt Q00613); assay: ATG_HSE_CIS: Attagene CIS-FACTORIAL HepG2 Assay for human Heat Shock Transcription Factor 1 (HSE) (AID 2282953); conditions: HepG2 HSE cis-reporter, Attagene RNA transcription; actives raise or lower the signal
Chain of Heat shock factor protein 1 (Homo sapiens) (Q00613 whole entry, looked up): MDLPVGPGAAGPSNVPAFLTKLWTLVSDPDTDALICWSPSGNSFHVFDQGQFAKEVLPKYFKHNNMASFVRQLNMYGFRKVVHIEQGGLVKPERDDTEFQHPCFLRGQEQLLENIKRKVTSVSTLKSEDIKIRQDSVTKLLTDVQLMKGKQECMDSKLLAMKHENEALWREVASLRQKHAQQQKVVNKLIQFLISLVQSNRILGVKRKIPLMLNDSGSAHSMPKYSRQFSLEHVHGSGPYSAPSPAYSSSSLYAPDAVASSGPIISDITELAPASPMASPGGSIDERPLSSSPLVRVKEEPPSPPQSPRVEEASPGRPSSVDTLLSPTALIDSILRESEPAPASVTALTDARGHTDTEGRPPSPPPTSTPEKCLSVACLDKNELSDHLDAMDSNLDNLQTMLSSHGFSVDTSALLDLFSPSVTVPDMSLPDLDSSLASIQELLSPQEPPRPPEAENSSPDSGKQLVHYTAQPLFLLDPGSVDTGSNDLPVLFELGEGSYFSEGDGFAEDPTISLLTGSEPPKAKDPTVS
Summary of the method: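 Using HepG2 with transfected cis-driven reporter constructs, compound effects on endogenous factor activity are scored as reporter mRNA change at 24 h. Detection: RT-PCR, HpaI digestion, capillary electrophoresis; bidirectional fitting to DMSO.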

[19] = ATG_MRE_CIS: Attagene CIS-FACTORIAL HepG2 Assay for human Metal Responsive Element (MRE) (AID 2282954); conditions: HepG2 MRE cis-reporter transcription, Attagene multiplex; actives raise or lower the signal
Summary of the method: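 HepG2 cells transiently transfected with cis-element-driven reporter units; mRNA measured 24 h after dosing. Reporter transcripts quantified by RT-PCR, FAM labelling, HpaI digestion and capillary electrophoresis; bidirectional fit versus DMSO.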

[20] = molecular target: Hypoxia-inducible factor 1-alpha (Homo sapiens) (UniProt Q16665); assay: ATG_HIF1a_CIS: Attagene CIS-FACTORIAL HepG2 Assay for human Hypoxia Inducible Factor 1 (HIF1A) (AID 2282951); conditions: HepG2 Attagene cis-factorial HIF1a reporter transcription; actives raise or lower the signal
Chain of Hypoxia-inducible factor 1-alpha (Homo sapiens) (Q16665 whole entry, looked up): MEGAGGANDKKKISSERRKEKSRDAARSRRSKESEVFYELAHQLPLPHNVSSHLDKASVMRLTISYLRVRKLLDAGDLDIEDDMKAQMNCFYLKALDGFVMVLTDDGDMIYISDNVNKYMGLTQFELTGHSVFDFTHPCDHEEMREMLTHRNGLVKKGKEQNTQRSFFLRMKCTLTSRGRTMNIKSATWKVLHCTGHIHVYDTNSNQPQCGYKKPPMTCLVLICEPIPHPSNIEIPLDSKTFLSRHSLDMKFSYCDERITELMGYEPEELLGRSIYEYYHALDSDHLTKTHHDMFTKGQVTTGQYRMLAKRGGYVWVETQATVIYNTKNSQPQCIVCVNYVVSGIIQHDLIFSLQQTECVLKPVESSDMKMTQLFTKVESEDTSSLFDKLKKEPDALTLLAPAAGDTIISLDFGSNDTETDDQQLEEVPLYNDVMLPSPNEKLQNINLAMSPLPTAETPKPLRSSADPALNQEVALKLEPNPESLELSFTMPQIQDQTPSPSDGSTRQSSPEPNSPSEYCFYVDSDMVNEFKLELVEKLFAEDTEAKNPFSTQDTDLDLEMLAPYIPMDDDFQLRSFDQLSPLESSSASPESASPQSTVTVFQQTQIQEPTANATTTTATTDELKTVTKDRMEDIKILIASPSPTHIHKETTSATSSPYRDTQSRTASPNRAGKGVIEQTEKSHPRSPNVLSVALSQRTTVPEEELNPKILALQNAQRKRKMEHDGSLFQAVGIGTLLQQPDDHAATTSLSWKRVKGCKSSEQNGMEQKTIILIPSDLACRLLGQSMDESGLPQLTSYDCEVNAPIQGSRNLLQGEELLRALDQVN
Summary of the method: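 HepG2 cells transiently transfected with multiplexed cis-promoter reporter units; reporter mRNA read 24 h after dosing by RT-PCR, 6-FAM primer-extension labelling, HpaI digestion and capillary electrophoresis. Bidirectional fit versus DMSO baseline.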

Measured: AC50

NC(=O)C(F)(F)C(F)(F)C(F)(F)C(F)(F)C(F)(F)C(F)(F)C(F)(F)F
active: [6] 16 µM
not listed: [20]
inactive: all other assays above

O=C1OC(=O)c2ccc3c4c(ccc1c24)C(=O)OC3=O
not listed: [20]
inactive: all other assays above

C=CC(=O)OCC(F)(F)C(F)(F)C(F)(F)COC(=O)C=C
active: [2] 78.6 µM | [4] 42.4 µM | [14] 35.9 µM | [19] 33.2 µM
not listed: [16]
inactive: all other assays above

CCOC(C=C(C)CCC=C(C)C)OCC
not listed: [20]
inactive: all other assays above

O=C(Cl)C(F)(F)C(F)(F)C(F)(F)C(F)(F)C(F)(F)C(F)(F)F
not listed: [16]
inactive: all other assays above

CC(C)CC=C(C=O)c1ccccc1
active: [6] 35.2 µM
not listed: [16] | [20]
inactive: all other assays above

CC(=O)CCC(C)C
not listed: [20]
inactive: all other assays above
